Measurements reported in PubChem BioAssay (NCATS).
Results filed as inconclusive are left out. Active and inactive are the calls of the source. Unless noted, calls follow the shape of the dose curve; as a rule, active = well fitted curve in the direction sought with a large enough effect; inconclusive = small, poorly fitted or top-dose-only effect, or another doubt; inactive = no such curve, though single readings can be large; an effect the other way counts as inactive or inconclusive.

Columns and labels:
[1] = molecular target: Cytochrome P450 3A4 (Homo sapiens) (UniProt P08684); assay: qHTS Assay for Inhibitors and Substrates of Cytochrome P450 3A4 (AID 884); also: potency is read from the fitted curve at half-maximal effect; nearly all actives have a fitted effect of over 50% in size
Method in brief: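 20 nM human CYP3A4 with 25 uM Luciferin-PPXE (at KM) in 200 mM KPO4, preincubated 10 min with compound; NADPH regeneration started a 60 min RT reaction. Luciferin detected by luminescence, normalized to 57 uM ketoconazole as full inhibition.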

[2] = molecular target: Cytochrome P450 3A4 (Homo sapiens) (UniProt P08684); assay: qHTS Assay for Activators of Cytochrome P450 3A4 (AID 885); also: nearly all actives have a fitted effect of over 65% in size
Method in brief: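 Signal was normalized against complete inhibition by 57 uM ketoconazole. The reaction used 20nM CYP3A4 with 25uM Luciferin-PPXE, 10-min compound preincubation and a 60-min NADPH-supported step at RT.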

[3] = Confirmation and Secondary Assay for Modulators of Hemoglobin Beta Chain Splicing at IVS2 654 locus (AID 910);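 also: HeLa cells stably carrying EGFP split by mutant beta-globin IVS2-654 intron; % of control where 0% means no effect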
Method in brief: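 HeLa cells stably expressing EGFP interrupted by β-globin IVS2-654 intron, seeded overnight in Opti-MEM/2% FCS, then treated 2 days at 37 °C. Restored splicing read as total peak GFP intensity per well by laser scanning cytometry (488 nm excitation, 500–520 nm emission); 500 nM antisense PNA as control.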

[4] = Confirmation and Secondary Assay for Modulators of Hemoglobin Beta Chain Splicing at IVS2 705 locus (AID 930);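 also: HeLa cells stably expressing the EGFP-705 splicing reporter; GFP fluorescence per well restored by corrected splicing of the IVS2-705 intron in EGFP; % of control where 0% means no effect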
Method in brief: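 Per-well GFP, captured at 1 x 8 µm resolution with 488 nm excitation, served as the read-out for HeLa EGFP-705 cells incubated 2 days with test compound versus DMSO.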

[5] = qHTS Assay for Lipid Storage Modulators (AID 1519; calls by dose curve); conditions: Drosophila S3 cells, BODIPY lipid droplet/cell ratio, laser cytometry, cells loaded with oleic acid; for activity change, negative = inhibition: at 57.5 µM (top of the series)
Method in brief: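 Cells seeded at 5,000 per well were treated with compounds over a concentration series and loaded with oleic acid (400 uM, as added). Lipid droplet fluorescence (488 nm excitation, 500-530 nm channel) was read by laser-scanning cytometry and normalized to 20 uM Triacsin C.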

[6] = molecular target: Ubiquitin carboxyl-terminal hydrolase 1 (Homo sapiens) (UniProt O94782); assay: Inhibitors of USP1/UAF1: Pilot qHTS (AID 504865); also: nearly all actives have a fitted effect of over 35% in size; also: potency is read from the fitted curve at half-maximal effect
Method in brief: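 Kinetic fluorescence assay: 1nM USP1/UAF1, 15 min compound preincubation, then 150nM Ub-Rho; 480/540 nm.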

[7] = Primary qHTS for small molecule stabilizers of the endoplasmic reticulum resident proteome: Secreted ER Calcium Modulated Protein (SERCaMP) assay (AID 1508630); also: % is scaled to controls: 0 for no effect and ±100 for the full control effect
Method in brief: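 GLuc-SERCaMP-expressing SH-SY5Y cells, pretreated 16 h with compound, are challenged with thapsigargin to empty ER calcium stores; after 4 h, coelenterazine is added directly to the medium and luminescence is imaged.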

[8] = molecular target: Lysosomal acid glucosylceramidase (Homo sapiens) (UniProt P04062); assay: Glucocerebrosidase-p2 (AID 348; in the data active = potency below about 10 µM; also: potency is read from the fitted curve at half-maximal effect); conditions: purified GBA, blue fluorogenic substrate, 40 min
Method in brief: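 Compounds titrated from 0.6 nM upwards against 0.2 nM enzyme in pH 5.9 citric acid/KH2PO4, taurocholate, tween-20; blue fluorogenic substrate 80 uM, 40 min room temperature, stopped and read Ex 365/Em 440 for AC50.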

[9] = AP1 Signaling Pathway (AID 357; active = well fitted curve in either direction with a large enough effect, not every such curve was filed as active; also: % is scaled to controls: 0 for no effect and ±100 for the full control effect)
Method in brief: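 ME-180 cells with beta-lactamase reporter under AP-1 response element, stimulated with EC50 EGF; compounds tested in titration series, 5 h at 37 °C. CCF4 substrate added 2.5 h at room temperature; 460/530 nm emission ratio gave %activity and AC50.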

[10] = molecular target: Cytochrome P450 1A2 (Homo sapiens) (UniProt P05177); assay: p450-cyp1a2 (AID 410; calls by dose curve; also: potency is read from the fitted curve at half-maximal effect;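 as to activity change, negative = inhibition: -100% = full effect of reference inhibitor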)
Method in brief: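 20nM CYP1A2 with 100uM Luciferin-ME (at Km) in 100mM KPO4; compound preincubated 10 min, NADPH regeneration added, 60 min at room temperature. Luciferin quantified by luminescence after detection reagent; normalized to 57 uM furafylline.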

[11] = NFAT Signaling Pathway (AID 444; active = well fitted curve in either direction with a large enough effect, not every such curve was filed as active;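 also: carbachol stimulus at about its EC50 of 1 µM final; % is scaled to controls: 0 for no effect and ±100 for the full control effect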); conditions: Jurkat NFAT-bla M1, carbachol, beta-lactamase ratio, 5 h; at 7.69 µM (top of the series)
Method in brief: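 Jurkat cells with NFAT-driven β-lactamase reporter and co-expressed M1 receptor, stimulated with carbachol (final 1 uM, ~EC50), compound titration, 5 h at 37 °C. CCF4 loaded 1 h at RT; 460/530 nm ratio gave %activity and AC50.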

[12] = Stat Signaling Pathway (AID 446; active = well fitted curve in either direction with a large enough effect, not every such curve was filed as active;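 also: ME-180 cervical cancer cells given 40 pM IL-6 alongside compound; SIE-controlled beta-lactamase reporter measured as 460/530 nm FRET emission ratio; % is scaled to controls: 0 for no effect and ±100 for the full control effect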)
Method in brief: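 Reporter line: ME-180 cervical carcinoma, SIE-beta-lactamase. Treatment: compound with 40 pM IL-6, 5 hrs, 37 C, in low-serum OPTI-MEM with 10 mM HEPES pH 7.3. Detection: 460/530 nm fluorescence.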

[13] = molecular target: Glucocorticoid receptor (Homo sapiens) (UniProt P04150); assay: GR-EFC Redistribution (AID 451; calls by dose curve; also: potency is read from the fitted curve at half-maximal effect); conditions: CHO-K1 GR-EFC translocation, beta-gal luminescence, 2 h
Method in brief: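 CHO-K1 cells expressing nuclear EA and GR-ED fragments of b-gal; compounds titrated up to 46 uM final, 2 h at 37 C. GR nuclear translocation read as complemented b-gal luminescence after 1 h RT detection.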

[14] = molecular target: Mitogen-activated protein kinase 10 (Mus musculus) (UniProt Q61831); assay: JNK3 AlphaScreen Assay (AID 530; active = well fitted curve in either direction with a large enough effect, not every such curve was filed as active)
Method in brief: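 Pre-activated (IL-1β/TNFα) JNK3 in HepG2 lysates phosphorylates biotin-GST-cJun(1-79), 10 uM ATP; anti-phospho-cJun(Ser73) AlphaScreen read at room temperature, pH 7.6 Tris buffer. Compounds pre-incubated 15 min as titrations.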

[15] = molecular target: Cytochrome P450 2D6 (Homo sapiens) (UniProt P10635); assay: qHTS Assay for Inhibitors and Substrates of Cytochrome P450 2D6 (AID 891); also: nearly all actives have a fitted effect of over 60% in size; also: potency is read from the fitted curve at half-maximal effect
Method in brief: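 Human CYP2D6 (5 nM) with 30 uM Luciferin-ME EGE (at Km) in 100 mM KPO4, compound preincubated 10 min, then NADPH regeneration system for 60 min at room temperature. Luciferin read by luminescence; normalized to 1.43 uM quinidine.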

[16] = measured here: cell count channel max response
[17] = measured here: lipid channel max response

Chain of Ubiquitin carboxyl-terminal hydrolase 1 (Homo sapiens) (O94782 whole entry, looked up): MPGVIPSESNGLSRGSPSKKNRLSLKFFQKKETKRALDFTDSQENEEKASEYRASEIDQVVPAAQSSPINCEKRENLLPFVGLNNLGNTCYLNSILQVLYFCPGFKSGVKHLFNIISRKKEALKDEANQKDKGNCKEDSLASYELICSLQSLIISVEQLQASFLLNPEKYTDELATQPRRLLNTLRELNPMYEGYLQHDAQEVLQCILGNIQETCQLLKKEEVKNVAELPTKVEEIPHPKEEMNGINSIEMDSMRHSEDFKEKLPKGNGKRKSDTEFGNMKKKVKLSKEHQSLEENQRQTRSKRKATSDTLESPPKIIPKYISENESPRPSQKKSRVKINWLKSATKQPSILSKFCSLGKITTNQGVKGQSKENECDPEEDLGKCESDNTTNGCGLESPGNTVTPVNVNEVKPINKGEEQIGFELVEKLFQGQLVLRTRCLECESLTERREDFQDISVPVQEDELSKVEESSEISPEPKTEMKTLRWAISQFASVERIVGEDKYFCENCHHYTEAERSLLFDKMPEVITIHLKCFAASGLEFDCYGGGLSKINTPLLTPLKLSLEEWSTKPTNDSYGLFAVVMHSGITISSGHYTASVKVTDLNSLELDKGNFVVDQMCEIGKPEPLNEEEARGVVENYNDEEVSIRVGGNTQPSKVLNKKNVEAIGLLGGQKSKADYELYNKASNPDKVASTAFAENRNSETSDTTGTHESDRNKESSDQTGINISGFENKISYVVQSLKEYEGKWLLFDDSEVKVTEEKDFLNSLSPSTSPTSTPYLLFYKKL
Chain of Cytochrome P450 3A4 (Homo sapiens) (P08684 whole entry, looked up): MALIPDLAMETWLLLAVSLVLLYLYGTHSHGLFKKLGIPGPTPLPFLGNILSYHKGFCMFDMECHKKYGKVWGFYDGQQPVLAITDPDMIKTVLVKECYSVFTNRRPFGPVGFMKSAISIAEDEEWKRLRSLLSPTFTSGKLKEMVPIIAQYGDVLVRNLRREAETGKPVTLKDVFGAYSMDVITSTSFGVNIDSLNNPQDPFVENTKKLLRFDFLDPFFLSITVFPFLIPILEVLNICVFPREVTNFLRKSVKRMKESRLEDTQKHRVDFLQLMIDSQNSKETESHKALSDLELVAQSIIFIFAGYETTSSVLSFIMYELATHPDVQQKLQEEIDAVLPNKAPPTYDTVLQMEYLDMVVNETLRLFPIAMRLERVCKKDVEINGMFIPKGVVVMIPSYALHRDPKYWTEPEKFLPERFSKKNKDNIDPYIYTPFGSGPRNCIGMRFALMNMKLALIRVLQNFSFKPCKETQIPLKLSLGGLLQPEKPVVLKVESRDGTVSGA
Chain of Cytochrome P450 2D6 (Homo sapiens) (P10635 whole entry, looked up): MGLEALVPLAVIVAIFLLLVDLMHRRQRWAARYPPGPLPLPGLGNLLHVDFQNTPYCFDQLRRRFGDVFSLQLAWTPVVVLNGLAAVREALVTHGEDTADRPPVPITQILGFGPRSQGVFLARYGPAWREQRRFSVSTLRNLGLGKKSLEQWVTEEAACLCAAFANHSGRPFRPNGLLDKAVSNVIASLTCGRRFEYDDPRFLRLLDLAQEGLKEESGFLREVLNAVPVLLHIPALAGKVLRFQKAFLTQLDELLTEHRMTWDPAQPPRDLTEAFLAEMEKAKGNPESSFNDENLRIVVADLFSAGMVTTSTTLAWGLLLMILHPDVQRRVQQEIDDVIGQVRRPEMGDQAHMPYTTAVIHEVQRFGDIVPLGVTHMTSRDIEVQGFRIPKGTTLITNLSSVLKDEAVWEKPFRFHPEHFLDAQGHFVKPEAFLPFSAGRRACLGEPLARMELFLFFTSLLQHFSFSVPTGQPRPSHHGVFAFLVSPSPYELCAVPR
Chain of Glucocorticoid receptor (Homo sapiens) (P04150 whole entry, looked up, the tested form may be a part): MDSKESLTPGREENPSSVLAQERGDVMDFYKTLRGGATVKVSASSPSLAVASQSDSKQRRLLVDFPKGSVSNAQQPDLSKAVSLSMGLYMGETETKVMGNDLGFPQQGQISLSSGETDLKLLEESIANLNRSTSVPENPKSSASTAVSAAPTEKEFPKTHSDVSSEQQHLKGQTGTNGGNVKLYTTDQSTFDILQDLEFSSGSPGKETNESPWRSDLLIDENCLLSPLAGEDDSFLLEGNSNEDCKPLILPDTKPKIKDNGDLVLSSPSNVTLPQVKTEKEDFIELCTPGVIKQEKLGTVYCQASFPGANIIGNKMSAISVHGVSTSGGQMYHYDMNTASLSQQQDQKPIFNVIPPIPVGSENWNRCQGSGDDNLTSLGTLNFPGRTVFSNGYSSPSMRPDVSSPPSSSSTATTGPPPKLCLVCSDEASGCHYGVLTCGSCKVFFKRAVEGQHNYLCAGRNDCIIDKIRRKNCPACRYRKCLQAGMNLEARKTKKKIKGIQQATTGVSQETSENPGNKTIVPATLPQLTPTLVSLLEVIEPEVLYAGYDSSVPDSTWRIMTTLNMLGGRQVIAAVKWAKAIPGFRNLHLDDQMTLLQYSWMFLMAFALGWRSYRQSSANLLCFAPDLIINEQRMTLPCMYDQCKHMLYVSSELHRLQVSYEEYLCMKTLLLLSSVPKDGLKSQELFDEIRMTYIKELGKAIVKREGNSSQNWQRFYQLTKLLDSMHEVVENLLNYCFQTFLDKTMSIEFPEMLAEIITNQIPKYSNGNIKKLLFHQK
Chain of Lysosomal acid glucosylceramidase (Homo sapiens) (P04062 whole entry, looked up): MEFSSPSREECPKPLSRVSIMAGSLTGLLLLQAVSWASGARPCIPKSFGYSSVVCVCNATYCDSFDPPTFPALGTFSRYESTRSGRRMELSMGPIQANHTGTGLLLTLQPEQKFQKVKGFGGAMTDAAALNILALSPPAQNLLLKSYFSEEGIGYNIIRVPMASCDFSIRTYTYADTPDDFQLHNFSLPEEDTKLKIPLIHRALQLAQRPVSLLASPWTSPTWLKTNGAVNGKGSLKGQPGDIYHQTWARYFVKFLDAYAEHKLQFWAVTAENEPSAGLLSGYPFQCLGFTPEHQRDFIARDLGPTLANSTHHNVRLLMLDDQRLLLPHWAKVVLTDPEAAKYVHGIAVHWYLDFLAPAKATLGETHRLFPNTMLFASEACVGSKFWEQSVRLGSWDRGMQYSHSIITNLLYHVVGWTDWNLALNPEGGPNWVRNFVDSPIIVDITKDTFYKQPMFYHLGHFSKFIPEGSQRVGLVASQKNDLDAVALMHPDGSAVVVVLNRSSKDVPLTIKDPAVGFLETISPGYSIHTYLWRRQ
Chain of Cytochrome P450 1A2 (Homo sapiens) (P05177 whole entry, looked up): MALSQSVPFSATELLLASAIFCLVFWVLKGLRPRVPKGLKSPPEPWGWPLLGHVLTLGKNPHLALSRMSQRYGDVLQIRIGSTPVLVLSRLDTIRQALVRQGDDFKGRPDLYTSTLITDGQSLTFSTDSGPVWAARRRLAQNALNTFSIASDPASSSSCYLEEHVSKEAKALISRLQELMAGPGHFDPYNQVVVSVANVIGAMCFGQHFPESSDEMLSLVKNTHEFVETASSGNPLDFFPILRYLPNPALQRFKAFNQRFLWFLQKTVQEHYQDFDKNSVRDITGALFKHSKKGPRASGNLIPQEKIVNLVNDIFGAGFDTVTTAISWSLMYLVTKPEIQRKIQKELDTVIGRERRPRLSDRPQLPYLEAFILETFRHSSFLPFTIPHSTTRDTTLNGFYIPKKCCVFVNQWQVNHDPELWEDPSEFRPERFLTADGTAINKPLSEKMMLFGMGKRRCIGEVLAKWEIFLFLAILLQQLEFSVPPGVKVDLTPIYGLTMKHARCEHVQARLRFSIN

COc1cc2c(cc1-c1cc3cc4ccoc4cc3oc1=O)OCO2
inactive: Potency [2] | Potency [3] | Potency [4] | activity change, negative = inhibition [5] 16.5%
active: Potency [1] 0.398 µM | Potency [6] 50.1 µM
6.63%: max response [5, 16]
25.9%: max response [5, 17]

C=C(C)c1cc2cc(C(C)=O)c(O)cc2o1
19.8%: max response [5, 17]
active: Potency [1] 31.6 µM
9.32%: max response [5, 16]
inactive: Potency [2] | Potency [4] | activity change, negative = inhibition [5] 9.94% | Potency [6] | outcome [7]

N#Cc1cccc(NC(=O)N2CC[C@@]3(CCCN(C(=O)Oc4ccccc4)C3)C2)c1
inactive: Potency [8] > 11.4 µM | outcome [9] | Potency [10] | activity change, negative = inhibition [11] -14.8% | outcome [12] | Potency [13] > 46 µM | outcome [14] | Potency [2] | Potency [15] | outcome [7]

O=C1c2ccccc2-c2cccc3cccc1c23
28.5%: max response [5, 17]
9.47%: max response [5, 16]
inactive: Potency [2] | Potency [3] | activity change, negative = inhibition [5] 15.9% | Potency [6]

CC(C)CN1CC[C@@]2(CCCN(C(=O)Oc3ccccc3)C2)C1
inactive: Potency [8] > 11.4 µM | outcome [9] | activity change, negative = inhibition [11] -1.09% | outcome [12] | Potency [13] > 46 µM | outcome [14] | Potency [2] | outcome [7]
active: Potency [10] 15.8 µM | Potency [15] 6.31 µM
